# Test results reported in PubChem BioAssay AID1016 (Sanford-Burnham Center for Chemical Genomics, 2008).
# Out of some 200,000 compounds screened, about 330 (0.17%) were called active. The full list was thinned out, with actives kept by preference. Values without a mark were called inactive.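 How the source made its calls: active means activation factor of 2 or more at 20 µM, a signal rise over negative controls twice the positive control's; inactive means the rest.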
# Test system: alkaline phosphatase, intestinal [Bos taurus]
# Assay: IAP enzyme activity enhancers – biochemical, bovine IAP, CDP-star luminescence, primary screen (AID 1016)
# Details: purified bovine IAP, 30 min, at 20 µM, hits give high values
row,SMILES,activation factor
1,COP(=O)(OC)C(NC(=O)c1ccc(C)cc1)C(Cl)(Cl)Cl (stereo not given),0.8
2,CN(C)C(=O)Oc1ccc(OCc2cccc[n+]2C)cc1,1
3,CCOC(=O)C1SC2(C(F)(F)C(F)F)CC1(O)c1c(c(OC)c3occc3c1OC)O2 (stereo not given),0.9
4,CN(C)CC1CCCCC1OC(=O)c1ccc(Cl)c(Cl)c1 (stereo not given),1
5,Cc1cc(C)cc(NC(=S)NC2CC3CCCC(C2)N3Cc2cccs2)c1 (stereo not given),3 (active)
